The results in this text go back to PubChem BioAssay (NCI).

Each structure is given as a SMILES string. This is part of a sample that, as a whole, favours compounds with a hit. Of some 83,000 tested, about 20% had one in any assay.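 How to read the values: 0–100, growth inhibition (40 = 60% inhibited); 0, no net growth; -100 to 0, cell death (-40 = 40% of starting cells died; -100 = all dead).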 Values without a mark were called inactive. Activity calls are given as the source filed them. Rule for the calls: active = growth percent below 10; inactive = the rest.

What all share (assay): NCI-60 one-dose screen, 48 h (100 = growth as untreated, 0 = no growth, -100 = all killed)
Details in all cases: 10 µM unless noted

For test [1], the system named is HCT-15 colon.
Test [2] concerns HT29 colon.
In test [3] the test system is SNB-75 CNS.
Test [4] deals with SNB-19 CNS.
The test system of test [5] is U251 CNS.
For test [6], the system named is PC-3 prostate.
The subject of test [7] is SK-MEL-5 melanoma.
For test [8], the system named is UACC-62 melanoma.
For test [9], the system named is LOX IMVI melanoma.
Test [10] concerns SK-MEL-28 melanoma.
Test [11] relates to SK-MEL-2 melanoma.
Test [12] has as its system EKVX NSCLC.
Test [13] deals with SN12C renal.
Test [14] has as its system UO-31 renal.
Test [15] has as its system ACHN renal.
In test [16] the test system is A498 renal.
The test system of test [17] is CCRF-CEM leukemia.
The test system of test [18] is MOLT-4 leukemia.
Test [19] relates to SR leukemia.
The test system of test [20] is TK-10 renal.

Turning to `CC(C)(C)c1nc2c(s1)c1nc(N)ncc1c1ccc(NS(=O)(=O)c3c(F)cccc3F)c(F)c12`, the growth in test [1] was 42.7%; in test [2], 10.8%; in [3] it was 57.4%; in test [4] it was 105%; in test [5], 73%; in test [6] it was 51.9%. Further, the growth in test [7] was 36.1%; in test [8], -2.66% (active); in [9], 20.5%; in [10], 4.5% (active); in test [11], 50%; in test [12] it was 60.5%. Moreover, the growth in [13] was 58.9%; in [14], 28.9%; in test [15], 22.6%; in test [16], -2.96% (active); in test [17], 73.3%; in [18] it was 59.5%. Besides, the growth in test [19] was 42.3%.
As to `COc1ccc(Sc2[nH]c(C(C)=O)c3ccccc23)cc1`, the growth was 53.9% in test [1]; 47.6% in test [2]; 48.1% in test [3]; 67.1% in test [4]; 76% in [5]; 52.1% in test [6]. Besides, the growth is 45.1% in test [7]; 47.1% in [8]; 71.9% in test [9]; 84.1% in [10]; 57.8% in [11]; 30.9% in test [12]. In addition, the growth in test [13] was 87.5%; in [14] it was 73.5%; in test [15], 80.9%; in test [16] it was -0.948% (active); in test [18], 48.5%; in test [19] it was 8.36% (active).
With `Cc1nn(-c2ccc(-c3ccc(OC(F)(F)F)cc3)cc2)c2nc(-c3ccccc3)nc(N)c12`, the growth in test [1] was 95.6%; in test [2] it was 90.2%; in test [3] it was 95%; in test [4], 90.7%; in test [5], 85.5%; in test [6], 93.2%. For the same molecule, the growth is 100% in test [7]; 99.9% in [8]; 93.8% in [9]; 115% in [10]; 101% in [11]; 97.7% in [12]. Besides, the growth is 92.5% in [13]; 82.4% in test [14]; 100% in [15]; 90.2% in test [16]; 88.9% in [17]; 82.4% in test [18]. In addition, the growth in test [19] was 55.6%.
Turning to `COc1ccc(OCC(=O)OC(C)C)cc1`, the growth is 98.4% in test [1]; 101% in test [2]; 85% in [3]; 99.2% in [4]; 104% in [5]; 103% in test [6]. Moreover, the growth is 96.4% in test [7]; 96.6% in test [8]; 87.2% in [9]; 102% in test [10]; 109% in test [11]; 99% in test [12]. The growth was 96.8% in test [13]; 89.6% in test [14]; 92.9% in [20]; 108% in [15]; 112% in test [17]; 91.1% in test [18]. For the same molecule, the growth in [19] was 91.9%.
`COc1ccc(C2CC(c3ccc(OC)cc3O)=NN2c2ccc(S(N)(=O)=O)cc2)cc1` (stereo unspecified): the growth in test [1] is 33.6%; in test [2] it was 33.7%; in test [3], 58.2%; in test [4] it was 59.5%; in test [5], 40.9%; in [6], 15.5%. For the same molecule, the growth in [7] is 49%; in test [8] it was 38.1%; in test [9], 52.5%; in test [10], 56.1%; in test [11], 58.7%; in [12] it was 20.9%. Further, the growth in test [13] was 54.2%; in test [14], 27.6%; in test [15], 29.1%; in test [16], 71.2%; in [17] it was 13.5%; in test [18], 4.82% (active). In addition, in test [19], the growth was 8.1% (active).
In the case of `O=C1C(=O)c2c(nc3ccc(C(F)(F)F)cn23)-c2ccccc21`, the growth in test [1] is -67.4% (active); in test [2] it was -9.93% (active); in [3], -97% (active); in test [4], -84.4% (active); in [5], -96% (active); in test [6], -85% (active). In addition, the growth in test [7] was -99.2% (active); in test [8], -82.4% (active); in [9], -65.4% (active); in [10] it was -84.3% (active); in test [11] it was -67.1% (active); in [12], -72.5% (active). Moreover, the growth in test [13] was -84.4% (active); in test [14], -97.5% (active); in test [15], -99.1% (active); in test [16] it was -92.9% (active); in [17], 0.668% (active); in [18], -33.1% (active). Moreover, in test [19], the growth was -5.53% (active).
Regarding `NCCCn1c2c(c3cc(-c4ccn[nH]4)ccc3c1=O)C(=O)c1ccccc1-2`, the growth in test [1] was 31.2%; in [2], 9.31% (active); in [3], 42.2%; in test [4], 55%; in test [5], 37.1%; in test [6], 50%. The growth in test [7] is 58.4%; in [8], 78%; in test [9], 47.1%; in test [10], 111%; in [11] it was 105%; in [12], 77%. The growth in test [13] was 49.1%; in [14] it was 47.7%; in test [20] it was 72.3%; in [15], 20.4%; in test [17], 16.5%; in test [18], -9.41% (active). In addition, the growth in [19] is -2.64% (active).
Consider `O=C1NC(c2ccc(F)cc2)N=C2C(c3ccccc3)=NOC12` (stereo unspecified), for which the growth in test [1] is 103%; in test [2] it was 98.7%; in test [3], 101%; in [4] it was 103%; in test [5], 101%; in test [6], 104%. Further, the growth in test [7] was 105%; in test [8], 102%; in [9] it was 108%; in test [10] it was 115%; in test [11], 108%; in [12], 99.8%. The growth in [13] is 104%; in [14], 97.4%; in test [20] it was 106%; in [15], 107%; in [17] it was 102%; in test [18] it was 116%. Moreover, the growth in [19] was 112%.
